About 4,900 (1.5%) of roughly 330,000 compounds were called active. Many of the other results were omitted from the sample, so actives are more common in it than they were. A number with no mark means an inactive call.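 How the source made its calls: active means inhibition above the mean inhibition across the screen plus 3 SD (cut at about 25% in these data); inactive means the rest.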

Platelet-activating factor acetylhydrolase (Homo sapiens), sequence (Q13093 whole entry, looked up): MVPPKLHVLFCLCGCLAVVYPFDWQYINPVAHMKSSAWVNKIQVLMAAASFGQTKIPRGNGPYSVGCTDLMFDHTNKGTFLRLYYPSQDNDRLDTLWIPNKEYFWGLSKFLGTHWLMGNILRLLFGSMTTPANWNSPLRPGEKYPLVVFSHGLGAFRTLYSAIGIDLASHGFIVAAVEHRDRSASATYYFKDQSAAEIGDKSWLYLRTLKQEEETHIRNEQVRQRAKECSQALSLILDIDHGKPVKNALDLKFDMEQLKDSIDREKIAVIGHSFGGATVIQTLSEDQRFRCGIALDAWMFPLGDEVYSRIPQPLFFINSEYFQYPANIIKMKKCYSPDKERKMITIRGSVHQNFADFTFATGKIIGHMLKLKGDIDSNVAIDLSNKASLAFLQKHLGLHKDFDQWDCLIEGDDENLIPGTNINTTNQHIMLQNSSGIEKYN

This assay has as its target Platelet-activating factor acetylhydrolase (Homo sapiens) (UniProt Q13093). Nature of the assay: inhibition of plasma PAF acetylhydrolase – biochemical, fluorescence polarization, human, primary screen (AID 463082).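 Further: inhibitors block binding of the rhodamine activity-based probe so polarization drops; 0% = enzyme with DMSO and 100% = wells lacking pPAFAH.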 The note with it: recombinant pPAFAH, FP-rhodamine probe fluorescence polarization; at 3.39 µM; stronger effect = higher value. In general terms: Polarisation of emitted light reports the rotation of a fluorescent probe.
As a reminder, the inhibition is the drop in the measured response relative to a control, in per cent. Turning to `O=c1[nH]c(CN2CC=C(c3ccccc3)CC2)nc2scc(-c3cccs3)c12`, the inhibition is 8.85%.

Regarding `C=Cn1ccnc1P(=S)(c1cc(N(CC)CC)ns1)c1nccn1C=C`, the inhibition is -4.36%.

With `O=C(COC(=O)Cc1ccccc1)Nc1ccc(F)cc1`, the inhibition was 23.1%.

As for `Cn1cc(C(=O)OCC(=O)N2CCCC2)c2ccccc21`, the inhibition is -2.21%.

Take `Cc1ccccc1N1C(=O)NC(=O)/C(=C\c2cc(C)n(C)c2C)C1=O`: the inhibition is -0.82%.

As to `COc1cccc(N2C(=O)NC(=O)/C(=C\c3cn(C)c4ccccc34)C2=O)c1`, the inhibition was 0.95%.

On to `Cc1nn(-c2ccccc2)c(C)c1NC(=O)COC(=O)Cc1ccccc1`, for which the inhibition is 46.5% (active).

For the compound `CN1CCN(Cc2ccc(OC(F)(F)F)cc2)CC1`, the inhibition is -4.99%.

Take `CC(C)(C)c1ccc(CN2C(=O)CN=C(c3ccccc3)c3ccccc32)cc1`: the inhibition was -2.71%.

As for `COc1cccc(C(=O)N2C[C@H]3C[C@@H](C2)c2cccc(=O)n2C3)c1`, the inhibition was 3.04%.

As for `O=C1CC(=O)N(Cc2ccccc2)C(=O)N1CCCCCCN1C(=O)CC(=O)N(Cc2ccccc2)C1=O`, the inhibition was 41.3% (active).

As for `Cc1ccccc1NC(=O)COC(=O)c1cc(C)n(C2CC2)c1C`, the inhibition is 3.84%.

Take `CSc1nc2ccc(C)cc2c(=O)n1-c1cccnc1`: the inhibition is -1.83%.

With `O=C(CN1CCCC1=O)NCCc1ccccc1`, the inhibition is 6.04%.

With `COc1ccccc1NC(=O)N1C[C@@H]2C[C@@H](C1)c1cccc(=O)n1C2`, the inhibition was 5.55%.

As for `O=[N+]([O-])c1ccc(C2C3C(c4ccccc4)=NC4(CCCCC4)N32)cc1` (stereo not given), the inhibition was 6.5%.

With `C/C(=N/O)c1ccc2ccc3ccccc3c2c1`, the inhibition is 1.83%.

As for `CCOC(=O)C1CN(C)CCC1=O` (stereo not given), the inhibition is 4.48%.

As to `CN(C)c1ccc(/C=C2\CC3C4CC=C5CC(O)CCC5(C)C4CCC3(C)C2=O)cc1` (stereo not given), the inhibition was 3.94%.

Consider `COc1ccc(N2C(=O)/C(=C/c3ccco3)C(=O)NC2=S)cc1`, for which the inhibition was 39.7% (active).

For the compound `COC(=O)C1=C(c2cc3ccccc3s2)C[C@@H]2CC[C@H]1N2C(=O)NC(C)C`, the inhibition was 4.37%.

Take `COC(=O)C1=C(c2ccc(C(C)=O)cc2)C[C@@H]2CC[C@H]1N2C(=O)NCCNC(C)=O`: the inhibition was 3.68%.

Turning to `O=C1NC(=O)N(c2ccccc2)C(=O)/C1=C/c1ccc([N+](=O)[O-])s1`, the inhibition was 58% (active).

For `NCCc1ccc(S(=O)(=O)F)cc1`, the inhibition was 59.5% (active).

With `COc1ccc(CN2C(=O)NC(=O)/C(=C\c3ccc(OC)c(OC)c3OC)C2=O)cc1`, the inhibition is 2.22%.

These data come from PubChem BioAssay AID463082 (The Scripps Research Institute Molecular Screening Center, 2010).
